The whole screen tested about 38,000 compounds, of which about 1,200 (3.2%) showed an effect of 50% or more. The median lay at about -58%. The full list was thinned out, with strong results kept by preference.
system: Plasmodium falciparum; test: Calibr Malaria Delayed Death Assay SOP; type: functional, organism-based; set-up: scale not given: in the data most compounds retested in dose-response had high values; settings: concentration 4.99e-06 (unit not given; other assays of the set use mol/L)

Compound | Percent Effect
Cc1nc(C)c(C)c(N2CCC(NCCOc3ccccc3)CC2)n1 | 61.44%
Cc1cc(C)nc(Nc2cccc(C3CCCN(CCO)C3)n2)n1 (stereo not drawn) | 10.75%
Cc1nc(C2CCN(C)CC2)cc(N2CCOc3ccc(Cl)cc3C2)n1 | 69.39%
CO[C@H]1CN(C(=O)OC(C)(C)C)CC1NCc1cc[nH]c1 (stereo partly drawn) | -107.9%
COc1cccc(CN2CCCCCC2c2cccs2)c1OC (stereo not drawn) | -76.96%
CCOc1cc(CN(C)CCCO)ccc1OC(F)F | -85.19%
CCN1CCN(Cc2c(C3CCCC3)[nH]c3ncccc23)CC1 | -34.79%
Cc1nnc(NC(=O)CN2CCCC(c3ccn[nH]3)C2)s1 (stereo not drawn) | 85.62%
COc1ccc(C(=O)N2CCC(Nc3cccnn3)CC2)cn1 | -79.23%
O=C(Cn1ccc2sccc2c1=O)NC1CCCCC1 | -23.53%
Cc1cccc(CN2CCn3c(C(=O)N(C)C)cnc3C2)c1 | -123.8%
O=C(Nc1cccnc1N1CCSCC1)c1ccc2c(c1)CCC2 | -3.12%
CNc1nc2c(s1)C(=O)CN(C(=O)NCCc1ccccc1)C2 | -35.41%
CC(=O)c1c(O)n(C)c2ccc(F)cc12 | -135.9%
CC(CC(=O)N1CCCN(Cc2cscn2)CC1)n1cccc1 (stereo not drawn) | 4.954%
O=C(O)C(F)(F)F.O=C(O)C(F)(F)F.c1cnc(N2CCCC3(CCN(c4ncccn4)C3)C2)nc1 (stereo not drawn) | -228.4%
Oc1ccc(Cl)cc1CNCc1cccc(C(F)(F)F)c1 | 88.68%
Fc1cccc(N2CCCC3(CN(Cc4nccs4)CCO3)C2)c1.O=C(O)C(F)(F)F.O=C(O)C(F)(F)F (stereo not drawn) | -4.725%
Cc1ccc(C(=O)N2CCCC3(C2)C(=O)N(C)c2ccccc23)c(=O)[nH]1 (stereo not drawn) | -167.7%
CCNC(=O)NC(=O)CNc1cccc(C(=O)c2ccccc2)c1 | -85.13%
Cc1ccsc1C(Cc1ccccc1)NC(=O)CNC(=O)C1CC1 (stereo not drawn) | 68.17%
CC(C)N1CCC2(CC1)C(=O)N(c1cccnc1)c1c(F)cccc12.Cl | 48.28%
COc1cc(C(C)NCc2scnc2C)ccc1SC(F)F (stereo not drawn) | 16.99%
N[C@H]1CN(C(=O)c2ccc3[nH]c(CO)nc3c2)C[C@@H]1c1ccccc1 | -84.77%
CO[C@H]1CCN(Cc2nccs2)C[C@@H]1Cc1ccccc1 | -31.89%

Compound | Percent Effect
CCCNC(=O)CCNc1cncc(-n2nc(C)cc2C)n1 | -96.17%
COc1ccccc1-c1ncc(CN2CCCC(CCC(N)=O)C2)s1 (stereo not drawn) | -45.2%
FC(F)(F)c1ccc2nc([C@H]3CCN(C4CCCCC4)C3)[nH]c2c1 | 83.6%
Cc1nc(CN2CCCC2c2ccsc2)nc2ccccc12 (stereo not drawn) | 24.09%
CN(Cc1cccnc1)CC1CC12CCN(Cc1nccs1)CC2 (stereo not drawn) | -24.57%
CCn1cc(CN2CCC(c3[nH]ncc3S(C)(=O)=O)C2)cn1 (stereo not drawn) | -50.8%
COCc1cc(CNCc2c(C)n(CC(C)C)c3ccccc23)n[nH]1 | -32.81%
CC(C)CC(NCc1ccsc1)c1ccccn1 (stereo not drawn) | 58.77%
CN(C)c1nc2c(c(N3CCc4ccccc4C3)n1)CCNC2 | 30.67%
CS(=O)(=O)CCOc1nc(-c2ccccc2Cl)no1 | -35.46%
Cc1cc(N(C)CCN(C)C)n2nc(C)cc2n1 | -114.6%
Cn1cc(N2CC3(CCN(Cc4ccccc4)CC3)OCC2=O)cn1.O=C(O)C(F)(F)F | -75.76%
Cc1nn(C)c(N2CCOCC2)c1CNCC1CCS(=O)(=O)C1 (stereo not drawn) | -69.07%
Cc1ccc(S(=O)(=O)Cc2nnc(C)n2C)cc1 | -134.3%
Cn1cc(-c2cnc(N3CCOCC3)nc2)cc1C(=O)NCCC#N.O=C(O)C(F)(F)F | -137.7%
Cc1ccccc1-n1cc(CNc2ncnc3c2CCNCC3)cn1 | 25.52%
COCCn1ccc(=O)c(OCC(=O)Nc2cccc(OC)c2)c1C | -50.47%
CNCc1nc(-c2ccc3c(c2)OCO3)c[nH]1.Cl.Cl | -83.48%
CN(Cc1cccnc1)CC1CC12CCN(c1nncs1)CC2.O=C(O)C(F)(F)F.O=C(O)C(F)(F)F.O=C(O)C(F)(F)F (stereo not drawn) | -14.98%
Cc1ccc(C(CNCc2ncc[nH]2)N2CCOCC2)s1 (stereo not drawn) | 32.72%
CCCOC1CCCN(c2ccnc(C(=O)NCc3ccco3)c2)C1 (stereo not drawn) | 63.16%
Cc1ccc(-c2n[nH]cc2CNCC2CCN(CC(C)O)CC2)cc1 (stereo not drawn) | -46.8%
Cc1ncc(CNC(=O)CCc2ccccc2F)c(C2CCCN2C)n1 (stereo not drawn) | -31.11%
O=C(c1ccc(F)c(F)c1)N1CCC[C@]2(C[C@@H](OCC3CC3)CO2)C1 | -0.7044%
CC(=O)Nc1cccc2c1ccn2CC(=O)Nc1n[nH]c(CC(C)C)n1 | -107.2%

Compound | Percent Effect
COc1cc(CCC(=O)NC2CCCN(C)C2)ccc1OCC(F)(F)F (stereo not drawn) | 27.9%
CC(C#N)CSc1ccccc1NCC(=O)NC1CCCCC1 (stereo not drawn) | -62.9%
NC(=O)c1ccc(CN2CCC(N3CCCCC3)CC2)cc1 | -16.53%
CCCOc1cc(Cl)c(CN2CCNC(C(=O)NC3CC3)C2)cc1OC (stereo not drawn) | 74.72%
Cc1cc(C)n(C2CN(CC(=O)NC3CCS(=O)(=O)C3)C2)n1 (stereo not drawn) | -92.21%
Cc1cnn(CC2CCCN2Cc2nnc(C)o2)c1 (stereo not drawn) | -118.7%
CCOc1ncccc1CNC(=O)c1cc(C)on1 | -34.12%
Cc1ccccc1N1CCN(C(=O)CC(C)C)CC1 | -106.5%
Nc1nc2c(c(N3CCC(CCn4cccn4)CC3)n1)CCNCC2 | 0.6794%
CCOCC1CN(C(=O)c2cccn2C)Cc2cnn(CC3CC3)c21.O=C(O)C(F)(F)F (stereo not drawn) | 56.84%
COC(=O)c1cc(OCC2CCC2)cc(C(=O)N[C@H](C)C(N)=O)c1 | -189.7%
O=C(CCN1CCCC1c1cccc(F)c1)N1CCc2sccc2C1 (stereo not drawn) | 40.53%
O=C(Nc1ccc(-n2cccn2)cc1)N1CCC(O)C1 (stereo not drawn) | -73.59%
c1ccc(C(OCCNC2CCc3ncnn3C2)c2ccccc2)cc1 (stereo not drawn) | 43.54%
O=C(Nc1c(N2CCCC2)cccc1N1CCCC1)c1ccccn1 | -13.71%
COc1cccc(CN2CCCC2Cn2nc(C)nc2C)c1 (stereo not drawn) | -44.63%
Cc1ccnc(CC(C)N(C)c2cc(C3CCNCC3)nc(C)n2)c1 (stereo not drawn) | -104.4%
CNC(=O)C1CCN(Cc2nc(-c3ccc(SC)cc3)oc2C)C1 (stereo not drawn) | -104%
CN(Cc1ccncc1)Cc1nccn1Cc1ccccc1 | -44.2%
O=C(Cc1cccc(Cl)c1)N[C@@H]1CCNC[C@H]1O | -79.06%
CCN1CCC2(C=C(C(=O)N(C)C)c3ccccc32)CC1.O=C(O)C(F)(F)F | -5.162%
CCN1CC(CN2CCOCC2)Oc2ncccc2C1=O (stereo not drawn) | -121.7%
CC(O)CN1CCN(Cc2cccc(C(=O)N(C)C)c2)CC1 (stereo not drawn) | -48.6%
CCOC(=O)C1(CCOC)CCCN(Cc2nccn2CC)C1 (stereo not drawn) | 6.985%
CN(C)c1ncc2c(n1)CN(C1CCSCC1)C2=O | -103.3%

Compound | Percent Effect
COc1cccc(OCCNS(=O)(=O)Cc2ccccc2)c1 | -90.07%
CN(C)C(=O)N1CCCC2(CCN(Cc3ccc(Cl)c(F)c3)C2)C1 (stereo not drawn) | 40.95%
CCN(CC)C1CCN(C(=O)NCc2c(C)noc2C)CC1 | -63.79%
CS(=O)(=O)N1CCO[C@@H]2CN(C(=O)C3CCOC3)CC[C@@H]2C1 (stereo partly drawn) | -33.97%
COCCN1C[C@@H]2CN(C(=O)[C@H]3CCCO3)C[C@@H]2C1=O | -140.9%
CC(NCc1cnc(N2CCOCC2)nc1)c1ccc(Cl)s1.Cl (stereo not drawn) | -27.68%
Cc1sc2nc(CCN)nc(N3CCS(=O)(=O)CC3)c2c1C | -119.4%
CNc1cc(C)nc(N2C[C@@H](C(=O)O)[C@H](C3CC3)C2)n1 | -82.68%
CC(C)CN(C(=O)Nc1cccnc1)C1CC1 | -3.552%
Cc1cc(NC(=O)N2CCCC2CN2CCOCC2)nn1C (stereo not drawn) | -54.38%
O=C(Cn1cc(C2CC2)nn1)N(Cc1cccs1)CC1CCCO1 (stereo not drawn) | -9.508%
CC(C)S(=O)(=O)NCC(Cc1cccc(F)c1)N1CCNC1=O (stereo not drawn) | -68.63%
CCN1CCCC1CN(CCN(C)C)S(=O)(=O)c1cccc(C#N)c1 (stereo not drawn) | 58.76%
CNS(=O)(=O)c1cccc(C(C)NCc2ccc(C)c(C)c2)c1 (stereo not drawn) | 61.29%
COc1ccccc1OC1CN(C(=O)Cc2c(C)nc3ccccn23)C1 | -26.12%
CCc1nc(N2CCC3(CC2)OCCCC3O)ncc1C (stereo not drawn) | -35.89%
Cc1c(C)n(Cc2ccncc2)c2nc3c(c(N)c12)CCCCCC3 | 27.24%
Cc1c(COC(C)C)cccc1NC(=O)N1CC[C@H](O)C1 | -81.26%
NC(=O)C1CCCN1Cc1nccn1CC(F)(F)F (stereo not drawn) | -38.81%
CCN1C[C@H]2[C@@H](C1)N(S(=O)(=O)c1ccccc1)CC[C@H]2OC.O=C(O)C(F)(F)F | 60.81%
Cc1nc(CN2CCCC(NCCc3ccccc3Cl)C2)no1 (stereo not drawn) | 81.78%
COc1cc(C)ccc1OCCN1CC[C@@]2(O)CCNC[C@H]2C1 | -90.26%
O=C(NCCCN1CCOCC1)c1ccc(-n2ccc3ccccc32)s1 | 33.29%
